Experimental data taken from PubChem BioAssay AID2060323 (National Center for Advancing Translational Sciences (NCATS), 2025).
Inconclusive results are not listed. Activity calls are given as the source filed them. Calls come from the whole dose curve; as a rule, active = well fitted activation curve with a large enough effect; inconclusive = small, poorly fitted or top-dose-only effect; inactive = no such curve, though single readings can be large or run the other way.

These compounds were tested against Cellular tumor antigen p53 (Homo sapiens) (UniProt P04637) (assay: Confirmatory qHTS for small molecule compounds that upregulate eGFP-tagged delta133p53alpha (in C-terminal) cells.). Settings: delta133p53alpha-eGFP (C-terminal) reporter cells, GFP fluorescence upregulation; series mostly up to 57.5 µM; activation (upregulation): at the top concentration.
Chain of Cellular tumor antigen p53 (Homo sapiens) (P04637 whole entry, looked up): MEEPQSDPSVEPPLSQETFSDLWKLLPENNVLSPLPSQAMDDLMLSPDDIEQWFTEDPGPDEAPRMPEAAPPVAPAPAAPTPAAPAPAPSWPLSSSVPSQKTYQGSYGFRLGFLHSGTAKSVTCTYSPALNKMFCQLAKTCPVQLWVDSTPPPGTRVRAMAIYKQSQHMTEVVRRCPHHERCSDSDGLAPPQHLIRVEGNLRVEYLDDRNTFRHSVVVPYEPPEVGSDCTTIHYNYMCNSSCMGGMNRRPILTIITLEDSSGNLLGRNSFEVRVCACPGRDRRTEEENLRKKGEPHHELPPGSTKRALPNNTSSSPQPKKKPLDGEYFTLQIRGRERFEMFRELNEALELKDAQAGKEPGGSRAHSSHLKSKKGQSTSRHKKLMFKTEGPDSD
Source text: Assay Development and Screening Technology
National Center for Advancing Translational Sciences (NCATS),
National Institute of Health (NIH), Rockville, Maryland
Cellular senescence (CS) is one of the hallmarks of aging and age-related diseases. Senescent cells are characterized by an irreversible growth arrest, an increase in senescence-associated beta-galactosidase (SA-beta-gal) activity and p16INK4a expression, an activation of the DNA damage response pathways, and the emergence of a senescence-associated secretory phenotype (SASP).
Delta133p53alpha, a human/primate-specific p53 protein isoform, delays or inhibits the induction of CS and SASP in various types of human cells, including progeria-derived fibroblasts, primary normal astrocytes, and CD8+ T lymphocytes. Induction of delta133p53alpha with small molecule compounds may provide therapeutic opportunities for inhibition of senescence/SASP-associated pathologies in progeria syndromes, astrocyte-mediated neuroprotection in neurodegenerative diseases, and possibly prevention and treatment of a wider range of senescence- and aging-associated diseases.
Here we report the development and validation of a cell-based quantitative high throughput screening (qHTS) assay in 1,536-well format. This qHTS assay uses the NCI-H358 cell line with doxycycline-inducible expression of enhanced green fluorescent protein (eGFP)-tagged delta133p53alpha, which allows efficient and highly quantitative measurement of the protein levels.
PROTOCOL TABLE (as described by Inglese J, Shamu CE and Guy RK. 2007)
SEQUENCE No. (e.g., 1, 2, 3, etc.); […] (e.g., Cells, Incubation, Reagent, etc.); VALUE; DESCRIPTION.
1; Cells; 4uL; 800 doxycycline treated cells / well in doxycycline-free media, 1536-well black, clear-bottom low base Aurora microplates.
2; Compounds; 23 nL; Kalypsis pin tool (Wako) equipped with 1536-well pin heads, 5-azacytidine positive control.
3; Incubation; 24 hr; 37C, 5% CO2; 95% relative humidity.
4; Aspiration; 1x; BioTek EL406 washer dispenser (Agilent).
5; Fixing; 3.5% paraformaldehyde, BioTek EL406 washer dispenser (Agilent).
6; Washing; 1x PBS; BioTek EL406 washer dispenser (Agilent).
7; Nuclei staining; 1:1000 dilution of Hoechst 33342 (Thermofisher), BioTek EL406 washer dispenser (Agilent).
8; Incubation; 20 min; in the dark at room temperature.
9; Washing; 2x, 1x PBS (ThermoFisher), BioTek EL406 washer dispenser (Agilent).
10; Reagent; 10 uL; 1x PBS per well, sealed with clear adhesive tape.
11; Detection; Fluorescence, Acumen eX3 laser scanning cytometer (STP Labtech), GFP filters […].
NOTES (numbers refer to sequence numbers above).
1. NCI-H358 cells expressing eGFP-tagged delta133p53alpha were grown in T75 culture flasks and treated with doxycycline for 24h, at 10 ng/ml for eGFP-D133p53a cells (N-terminal cell) and 100 ng/ml for D133p53a-eGFP cells (C-terminal cells). Cells were trypsinized, counted using a Counted 3 Automated Cell Counter (Thermo Fisher), and diluted to a concentration of 200,000 cells/ml. A Multidrop Combi Reagent Dispenser (ThermoFisher) was used to dispense 800 cells/well in […] of doxycycline-free media, into 1536-well black/clear bottom low base plates (AuroraMicroplates).
2. After plating cells, 23 nl of compound library, DMSO vehicle control or positive control (5-azacytidine) were transferred by Pin Tool (Wako). The plate map layout was the same for each plate: (column 1) non-doxycycline treated cells + DMSO vehicle control; (column 2) doxycycline treated cells + DMSO vehicle control baseline; (column 3) doxycycline treated cells + positive control 57.5 uM final concentration 5-azacytidine; (column 4) doxycycline treated cells + serial dilution of 5-azacytidine, 16-point 1:2 titration spanning 1.8 nM to […] final concentration; (columns 5-48) doxycycline treated cells + titration of library compounds.
3. Cells were incubated at 37 °C, 5 % CO2, 95% RH with breathable metal lid for 24h.
4-10. […]

Activation (upregulation), inactive:
CCCCCCCCCCCCCCCCCCOC[C@H](COP(=O)([O-])OCC[N+](C)(C)C)OC -18%
Brc1c(Br)c(Br)c2n[nH]nc2c1Br 0.507%
C=CCNc1ncnc2ccc(Br)cc12 -0.729%
O=C(c1cc(O)c(O)c([N+](=O)[O-])c1)c1ccccc1F 3.4%
N#Cc1cc([N+](=O)[O-])c2sc(C(N)=O)[n+]([O-])c2c1 3.58%
N=c1ccn2c(n1)O[C@H]1[C@H](O)[C@@H](CO)O[C@H]12 8.71%
C#C[C@]1(O)CC[C@H]2[C@@H]3CCC4=Cc5oncc5CC4(C)[C@H]3CCC21C (stereo not given in full) 8.44%
O[Si](CCCN1CCCCC1)(c1ccc(F)cc1)C1CCCCC1 (stereo not given) 14.9%
CCOC(=O)Nc1ccc(NCc2ccc(F)cc2)nc1N 24.1%
CCCC(=O)NCCc1c2n(c3ccc(OC)cc13)CCCc1ccccc1-2 10.5%
CC1CN(S(=O)(=O)c2cccc3cnccc23)CCN1 (stereo not given) 0.467%
C[C@]12CC[C@@H]3c4ccc(O)cc4C[C@@H](CCCCCCCCCS(=O)CCCC(F)(F)C(F)(F)F)[C@H]3[C@@H]1CC[C@@H]2O (stereo not given in full) 2.11%
Nc1nc2ccc(Cl)cc2c2nc(-c3ccco3)nn12 29.5%
N=S(=O)(O)Cc1noc2ccccc12 -6.26%
CNC(=O)[C@H]1O[C@@H](n2cnc3c(NCc4cccc(I)c4)ncnc32)[C@H](O)[C@@H]1O -35.1%
CN(C)CCCC1(c2ccc(F)cc2)OCc2cc(C#N)ccc21 (stereo not given) 0.697%
CC(C)(C(=O)O)c1ccc(C(O)CCCN2CCC(C(O)(c3ccccc3)c3ccccc3)CC2)cc1 (stereo not given) 6.95%
Cn1cnc2c(NCc3ccccc3)nc(NCCO)nc21 3.46%
COc1cc2c(cc1OC)-c1cc(=Nc3c(C)cc(C)cc3C)n(C)c(=O)n1CC2 -16.1%
CCCCS(=N)(=O)CCC(N)C(=O)O (stereo not given) 0.0359%
O=Nc1c(-c2c(O)[nH]c3cc(Br)ccc23)[nH]c2ccccc12 4.1%
O=C1NC(=O)c2c1c(-c1ccccc1)cc1[nH]c3ccc(O)cc3c21 9.9%
Nc1nc(Cl)nc2c1ncn2[C@@H]1O[C@H](COP(=O)(O)OP(=O)(O)OP(=O)(O)O)[C@@H](O)[C@H]1O -17.8%

Potency, active:
Cc1cc(C)c(/C=C2\C(=O)Nc3ccccc32)[nH]1 7.69 µM
O=[N+]([O-])c1ccc2c(c1)S(=O)(=O)C=C2 8.63 µM
COc1ccc(/C=C2\COc3ccc(C)cc3C2=O)cc1O 43.2 µM
O=C1NCc2c1c1c3ccccc3[nH]c1c1[nH]c3ccccc3c21 27.3 µM
Cc1cc(O)c2c(c1)C(=O)c1cc(O)cc(O)c1C2=O 21.7 µM
CC[n+]1c(/C=C/C=C2/N(C)c3ccccc3C2(C)C)sc2ccccc21 12.2 µM
O=C(N[C@@H](Cc1ccccc1)C(=O)CCl)OCc1ccccc1 3.85 µM
CC[C@@]1(O)C(=O)OCc2c1cc1n(c2=O)Cc2cc3c(CN(C)C)c(O)ccc3nc2-1 4.85 µM
Cc1ccc(S(=O)(=O)N[C@@H](Cc2ccccc2)C(=O)CCl)cc1 15.3 µM
O=C1NC(=O)c2cc(Nc3ccccc3)c(Nc3ccccc3)cc21 9.68 µM
Cn1cc(C2=C(c3ccc(Cl)cc3Cl)C(=O)NC2=O)c2ccccc21 0.968 µM
NC[C@@H]1O[C@H](C23CC4CC(CC(C4)C2)C3)Cc2c1ccc(O)c2O 19.3 µM
CC12C(=O)OC(=O)C1(C)C1CCC2O1 (stereo not given) 4.85 µM
O=C1C(SCCO)=C(SCCO)C(=O)c2ccccc21 9.68 µM
CC1c2cccc(O)c2C(O)=C2C(=O)C3(O)C(O)=C(C(N)=O)C(=O)C(N(C)C)C3C(O)C21 (stereo not given) 0.0061 µM
COC(=O)[C@H]1[C@H]2C[C@@H]3c4[nH]c5cc(OC)ccc5c4CCN3C[C@H]2C[C@@H](OC(=O)c2cc(OC)c(OC)c(OC)c2)[C@@H]1OC 30.6 µM

Potency, inactive:
CC(C)(C)[C@]1(O)CCN2C[C@H]3c4ccccc4CCc4cccc(c43)[C@@H]2C1
